The values below come from PubChem BioAssay (Tox21).

The nature of assay [1]: qHTS assay for small molecules that induce genotoxicity in human embryonic kidney cells expressing luciferase-tagged ATAD5 (AID 651632). Further: nearly all actives have a fitted effect of over 15% in size. Further: potency means the concentration at half of the fitted maximal effect. Put shortly:
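DMSO vehicle served as the control. HEK293T reporter cells, 16 hr at 37C, then 30 min Amplite at room temperature; ATAD5 induction is measured as luciferase activity.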
For orientation: In qHTS, concentration-response curves come from the screen itself.

Assay [2] in a line: qHTS assay for small molecule agonists of the p53 signaling pathway - cell viability (AID 651633; calls by dose curve; further: nearly all actives have a fitted effect of over 30% in size; further: potency means the concentration at half of the fitted maximal effect). The method in brief: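 p53RE-bla cells were treated with compound for 16 hours at 37 C. Cytotoxicity was then measured as CellTiter-Glo luminescence after 30 min at room temperature.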
Assay [3] can be described thus: qHTS assay for small molecules that induce genotoxicity in human embryonic kidney cells expressing luciferase-tagged ATAD5 - cell viability (AID 651634; calls by dose curve; further: nearly all actives have a fitted effect of over 25% in size; further: potency means the concentration at half of the fitted maximal effect). Put shortly: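 Here HEK293T cells with the ATAD5 luciferase reporter are incubated with test compounds for 15.5 hr, and cytotoxicity is then gauged by measuring protease activity in live cells using fluorescence.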

The nature of assay [4]: qHTS assay for small molecule disruptors of the mitochondrial membrane potential - cell viability (AID 720634; calls by dose curve; further: nearly all actives have a fitted effect of over 20% in size; further: potency means the concentration at half of the fitted maximal effect). Put shortly: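 Viability of HepG2 cells is scored from ATP content by luminescence; cells are exposed to compound for 1 hr at 37 C and 5% CO2, then dosed with m-MPI dye before the CellTiter-Glo reagent.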
Assay [5] in a line: qHTS assay for small molecule disruptors of the mitochondrial membrane potential (AID 720635). Further: potency means the concentration at half of the fitted maximal effect. The method in brief:
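HepG2 cells exposed to compound 1 hr at 37C, then Mito-MPS dye 30 min. Ratio read of aggregate (540/590 nm) versus monomer (490/535 nm) fluorescence.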

Assay [6] is described as follows: qHTS assay to test for compound auto fluorescence at 535 nm (green) in HepG2 cells (AID 720675).
Assay [7] can be described thus: qHTS assay to test for compound auto fluorescence at 460 nm (blue) in HEK293 cells (AID 720678). Put shortly:
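Cells were seeded and left to adhere for 4-5 hr at 37C. Compounds were then pin-transferred. After an overnight incubation at 37C under 5% CO2, intrinsic fluorescence at 405/460 nm was measured and referenced to triamterene.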

A short description of assay [8]: qHTS assay to test for compound auto fluorescence at 590 nm (red) in HEK293 cells (AID 720679). The method in brief: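 Each well held 2,000 HEK293 cells in medium containing 10% dialyzed FBS. Following 4-5 hr attachment at 37C, 23 nL test compound or DMSO was added; plates sat overnight, and red fluorescence (540/590nm) was recorded.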
Assay [9] in a line: qHTS assay to test for compound auto fluorescence at 535 nm (green) in HEK293 cells (AID 720680).
Assay [10] is described as follows: qHTS assay to test for compound auto fluorescence at 460 nm (blue) in HEK293 cell free culture (AID 720681). Put shortly: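 Compounds were added to cell-free DMEM with 10% FBS and fluorescence read directly. The blue channel used 405 nm excitation and 460 nm emission, with triamterene as the reference fluorophore.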
Assay [11] is described as follows: qHTS assay to test for compound auto fluorescence at 535 nm (green) in HEK293 cell free culture (AID 720682). Put shortly: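 DMEM + 10% FBS, cell-free; cpd or DMSO pinned in; Ex485/Em535 read; output as fluorescein-equivalent signal.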
Assay [12] is described as follows: qHTS assay to test for compound auto fluorescence at 590 nm (red) in HEK293 cell free culture (AID 720683). The method in brief: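 Cell-free wells of DMEM with 10% FBS received compound, and intrinsic fluorescence was read at excitation/emission 540/590 nm. Values expressed as equivalence to Rose Bengal sodium.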
Assay [13] can be described thus: qHTS assay to test for compound auto fluorescence at 590 nm (red) in HepG2 cell free culture (AID 720684). Put shortly:
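Rose Bengal sodium served as the reference for red signal. Test compounds were dispensed into serum-containing MEM (10% FBS) without cells, and plates were read at 540/590 nm.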

The nature of assay [14]: qHTS assay to test for compound auto fluorescence at 460 nm (blue) in HepG2 cell free culture (AID 720685). Put shortly: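 Cell-free plates of MEM plus 10% FBS received 23 nL compound or DMSO vehicle; blue-channel (405/460 nm) intensity scored against triamterene as reference fluorophore.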
Assay [15] in a line: qHTS assay to test for compound auto fluorescence at 535 nm (green) in HepG2 cell free culture (AID 720686).
A short description of assay [16]: qHTS assay to test for compound auto fluorescence at 460 nm (blue) in HepG2 cells (AID 720687). Put shortly:
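HepG2 cells in MEM with 10% FBS, attached overnight at 37 C, were exposed to compound or DMSO for 1 hr at 37 C, 5% CO2. Blue fluorescence was read at 405/460 nm, with triamterene as reference fluorophore.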

Assay [17] in a line: qHTS assay to test for compound auto fluorescence at 590 nm (red) in HepG2 cells (AID 720674). Put shortly:
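Seeding: 2,000 HepG2 cells/well, MEM/10% FBS, overnight 37 C. Dosing: compound vs DMSO. Incubation: 1 hr, 37 C, 5% CO2. Read: fluorescence 540 ex/590 em, Rose Bengal sodium as red reference.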

Assay [18] concerns the target Glucocorticoid receptor (Homo sapiens) (UniProt P04150). Briefly: qHTS assay to identify small molecule agonists of the glucocorticoid receptor (GR) signaling pathway (AID 720691; active means well fitted activation curve with a large enough effect in the signal ratio in the repeat runs, not every such curve was filed as active; the % refers to the signal ratio). The method in brief: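 Compounds in DMSO, alongside positive controls, were added to GR-bla HeLa reporter cells and incubated 18 h at 37 C; GRE-driven beta-lactamase was detected by fluorescence after 2 h with FRET substrate at room temperature.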

The target is the same in assay [19]. In words: qHTS assay to identify small molecule antagonists of the glucocorticoid receptor (GR) signaling pathway (AID 720692; active means well fitted inhibition curve with a large enough effect in the signal ratio in the repeat runs, not every such curve was filed as active; the % refers to the signal ratio). The method in brief:
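In a 1536-well cell format, compounds were added 4 h after seeding GR-bla HeLa cells, together with dexamethasone at 5 nM final; reporter activity was measured by FRET-substrate fluorescence following 18 h at 37 C.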

Molecules are shown by their SMILES. Inconclusive results are not listed. More than one record can exist for a structure, and the calls need not agree. The source made the active and inactive calls. Unless noted, the call rests on the fitted dose curve; in most records, active means well fitted curve in the direction sought with a large enough effect in the repeat runs; inconclusive means weak or mixed curves; inactive means no such curve, though single readings can be large; an effect the other way counts as inactive or inconclusive.

Glucocorticoid receptor (Homo sapiens), sequence (P04150 whole entry, looked up): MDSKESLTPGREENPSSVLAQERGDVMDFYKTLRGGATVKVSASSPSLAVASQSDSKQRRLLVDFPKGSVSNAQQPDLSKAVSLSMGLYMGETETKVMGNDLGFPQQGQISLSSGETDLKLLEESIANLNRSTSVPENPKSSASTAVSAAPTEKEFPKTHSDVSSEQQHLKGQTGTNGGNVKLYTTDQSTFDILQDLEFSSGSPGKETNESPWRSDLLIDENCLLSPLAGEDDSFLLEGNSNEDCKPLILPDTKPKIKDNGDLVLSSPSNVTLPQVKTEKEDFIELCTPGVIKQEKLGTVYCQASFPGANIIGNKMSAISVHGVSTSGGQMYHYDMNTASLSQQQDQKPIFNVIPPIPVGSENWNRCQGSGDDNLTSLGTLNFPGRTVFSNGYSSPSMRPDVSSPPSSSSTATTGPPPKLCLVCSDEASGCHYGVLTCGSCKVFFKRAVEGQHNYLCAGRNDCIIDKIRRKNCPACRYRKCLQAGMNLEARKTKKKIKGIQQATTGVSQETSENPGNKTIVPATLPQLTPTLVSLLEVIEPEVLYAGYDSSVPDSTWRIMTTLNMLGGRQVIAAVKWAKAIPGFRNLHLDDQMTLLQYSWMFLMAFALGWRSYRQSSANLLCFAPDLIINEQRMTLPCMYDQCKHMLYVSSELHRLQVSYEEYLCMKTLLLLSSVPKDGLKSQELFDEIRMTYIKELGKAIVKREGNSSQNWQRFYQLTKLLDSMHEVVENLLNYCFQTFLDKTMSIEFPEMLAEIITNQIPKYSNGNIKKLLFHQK

Turning to `c1ccc2c(c1)CCc1ccccc1N2`, the Potency entry in [1], in [2], in [3], in assay [7], in assay [10] and in [14] was “inactive” each time. The Potency result in assay [16] is “inactive”. Besides, the Potency is 54.8 µM (active) in [4] and 19.4 µM (active) in assay [5]. Further, the result in assay [6], in [8], in assay [9], in assay [11], in assay [12] and in assay [13] was inactive. Also, the outcome in assay [15] was inactive.
Turning to `COc1ncnc(NS(=O)(=O)c2ccc(N)cc2)c1OC`, the Potency result in assay [1], in assay [2], in assay [3], in [4], in assay [5] and in assay [7] was “inactive” in each case. For the same compound, the Potency entry in [10], in assay [14] and in assay [16] was “inactive” each time. Also, the compound was called inactive in assay [17], in assay [6], in assay [8], in assay [9], in [11] and in assay [12]. Besides, the outcome in assay [13] and in [15] was inactive.
In the case of `CC1=Nc2ccc3ccccc3c2C1(C)C`, the Potency entry in [1], in assay [2], in assay [3], in assay [4], in assay [7] and in assay [10] was “inactive” each time. Further, the Potency entry in assay [14] and in [16] was “inactive” throughout. In addition, in assay [5], the Potency is 19.3 µM (active). The compound was classed as inactive in assay [17], in [6], in [8], in assay [9], in assay [11] and in assay [12]. Moreover, the outcome in assay [13] and in assay [15] was inactive.
Consider `N#CCCN(CCO)CCO`, for which the Potency entry in [1], in assay [2], in assay [3], in assay [4], in assay [5] and in assay [7] was “inactive” throughout. In addition, the Potency entry in assay [10], in assay [14], in assay [16] and in assay [18] was “inactive” throughout. For the same compound, the outcome in assay [17], in assay [9], in [11], in [12] and in assay [13] was inactive.
With `Oc1ccc(Cl)c2cccnc12`, the Potency result in assay [1], in [2], in assay [3], in assay [4], in [7] and in assay [10] was “inactive” throughout. Moreover, the Potency result in [14], in [16], in [18] and in assay [19] was “inactive” each time. Also, the Potency in [5] is 11.9 µM (active). Moreover, the outcome in assay [17], in assay [6], in assay [8], in assay [9], in assay [11] and in [13] was inactive.
`Nc1ccc(N=Nc2ccccc2)c(N)c1`: the Potency in assay [1] was 2.12 µM (active); in assay [3], 67.1 µM (active); in assay [4], 47.5 µM (active); in assay [5], 4.75 µM (active). The Potency entry in [2], in [7], in [10], in assay [14], in assay [16] and in [18] was “inactive” throughout. The compound was classed as inactive in [17], in assay [6], in assay [8], in assay [9], in [11] and in [12]. The call in [13] and in assay [15] was inactive.
Regarding `Oc1c(I)cc(I)c2cccnc12`, the Potency entry in [1], in [3], in [4], in [7], in assay [10] and in assay [14] was “inactive” throughout. Moreover, in assay [16], the Potency entry was “inactive”. In assay [2], the Potency is 10.6 µM (active). For the same compound, the call in assay [17], in [6], in assay [8], in assay [9], in assay [11] and in assay [12] was inactive. In addition, the compound was called inactive in assay [13] and in assay [15].
`C1COC1`: the Potency result in assay [1], in assay [2], in assay [3], in assay [4], in assay [5] and in [7] was “inactive” in each case. The Potency entry in [10], in assay [14], in assay [16], in assay [18] and in assay [19] was “inactive” throughout. In addition, the result in [17], in [6], in [8], in assay [9], in [12] and in assay [13] was inactive. In addition, in assay [15], the result was inactive.
For `OCCOCC#CCOCCO`, the Potency result in assay [1], in assay [2], in assay [3], in [4], in assay [7] and in assay [10] was “inactive” each time. Besides, the Potency result in assay [14] and in assay [16] was “inactive” in each case. In addition, the call in assay [17], in assay [6], in assay [8], in [9], in assay [11] and in [12] was inactive. The call in assay [13] and in assay [15] was inactive.
Take `C[C@@]12CCC[C@H]1[C@@H]1CC[C@H]3C[C@@H](O)CC[C@]3(C)[C@H]1CC2`: the Potency result in [1], in [2], in [3], in assay [4], in assay [5] and in assay [7] was “inactive” in each case. Moreover, the Potency result in [10], in assay [14], in [16] and in assay [18] was “inactive” each time. The result in assay [17], in assay [8], in [9], in [11], in assay [13] and in assay [15] was inactive.
Regarding `O=c1cc(-c2ccccc2)oc2cc(O)cc(O)c12`, the Potency entry in [1], in assay [2], in assay [3], in assay [7], in assay [10] and in [14] was “inactive” each time. Also, the Potency entry in [16] and in assay [18] was “inactive” in each case. In addition, the Potency in assay [4] is 30.6 µM (active); in assay [5], 3.86 µM (active). The call in assay [6], in assay [8], in [9], in assay [11], in [12] and in assay [13] was inactive. In addition, the result in [15] was inactive.
With `CCCCCC[C@@H](O)C/C=C\CCCCCCCC(=O)O`, the Potency result in assay [1], in assay [3], in assay [4], in assay [5], in [7] and in [10] was “inactive” in each case. In addition, the Potency result in assay [14], in assay [16], in assay [18] and in [19] was “inactive” each time. For the same compound, the Potency in assay [2] is 21.1 µM (active) and inactive. The outcome in [17], in [6], in assay [8], in assay [9], in assay [11] and in [12] was inactive. In addition, the result in assay [13] and in assay [15] was inactive.
As to `Nc1cccc2c1CN(C1CCC(=O)NC1=O)C2=O` (configuration not stated), the Potency entry in assay [1], in [2], in [3], in assay [4], in assay [5] and in assay [7] was “inactive” in each case. Also, the Potency entry in [10], in assay [14], in assay [16], in [18] and in assay [19] was “inactive” in each case. For the same compound, the outcome in assay [17], in [6], in assay [8], in assay [9], in assay [11] and in assay [13] was inactive. Besides, the call in assay [15] was inactive.
`CCC(=O)C1CC(C(C)C)CC=C1C` (configuration not stated): the Potency result in assay [1], in [2], in assay [3], in assay [4], in [5] and in assay [7] was “inactive” throughout. Further, the Potency entry in assay [10], in [14], in [16] and in assay [18] was “inactive” each time. For the same compound, the result in assay [17], in assay [6], in [9], in [11], in assay [12] and in [13] was inactive. For the same compound, the call in assay [15] was inactive.
